A number with no mark means an inactive call.
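Further: conidia screened in RPMI 1640 medium under 5% CO2, growth read by spectrophotometer, medium with 0.5% DMSO serving as the untreated reference.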

For the assay, the system named is Scedosporium aurantiacum CBS 136046. Kind of assay: growth inhibition relative to DMSO control (OD600); higher = more antifungal activity, active = 80 or more; extreme values may be limits of the assay. Conditions: 5 µM; 72 h; 37 °C.
In the case of `Cc1c[nH]c(=O)nc1NCc1ccccc1`, the growth inhibition was 10.8%.
As for `OC(Cn1cncn1)(Cn1cncn1)c1ccc(F)cc1F`, the figure is 29.9%.
To `O=C(NC(=O)N1CCCc2ccccc21)c1ccc(Cl)cc1Cl` belongs 3.05%.
To `NC(=O)c1cnc2ccc(S(=O)(=O)c3ccccc3)cc2c1Nc1ccc(O)cc1` belongs 32.1%; to `CC1(C)[C@H](C(=O)O)N2C(=O)C[C@H]2S1(=O)=O`, 0%.
Consider `CCc1cc(CCC(=O)Nc2ccccc2O)c(O)nc1C`, for which the growth inhibition is 5.23%.
To `CC(=O)N[C@H](C)C(=O)N[C@H](Cc1ccccc1)C(=O)O` belongs 10.8%; to `Nc1nc(O)c(Br)c(-c2cccc(Cl)c2)n1`, 4.65%; to `Cc1cc(NS(=O)(=O)c2ccc(-c3ccc(F)cc3F)cc2)no1`, 11.5%.
To `Nc1cc(N)c2nc(-c3ccccc3)c(Nc3ccc(F)cc3)nc2c1` belongs 0.18%; to `O=C(Nc1nnc(-c2ccc(Cl)cc2)o1)c1ccc(F)cc1`, 48.5%.
Turning to `C[Si]1(C)CCN(Cc2cc(-c3ccc(Cl)cc3)n(-c3ccc(Cl)cc3)n2)CC1`, the growth inhibition was 10%.
As for `O=C(Cc1ccccc1F)Nc1nc2ccccc2[nH]1`, the figure is 23.9%.
As for `CCc1c(O)nc2ccc(F)cc2c1OCC1CCC1`, the figure is 23.8%; as for `Cc1cc(O)c2c(c1)C(=O)c1c(I)c(O)c(I)c(O)c1C2=O`, 2.05%.
Turning to `O=S(=O)(NCB(O)O)c1ccc(-c2nnn[nH]2)cc1C(F)(F)F`, the growth inhibition is 13.6%.
As to `CO/N=C(\C(=O)N[C@@H]1C(=O)N2C(C(=O)OCOC(=O)C(C)(C)C)=C(/C=C\c3scnc3C)CS[C@H]12)c1csc(N)n1`, the growth inhibition is 0%.

Values taken from the supplement of paper PMC9897528.
